Measured values published in PubChem BioAssay (NCI).
Compounds without any hit were thinned out: in the full panel of roughly 83,000, 20% have a hit.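 Negative percent growth values reflect cell death: -40 means 40% of the cells present at the start died, and -100 means all died.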 Calls of active or inactive are those of the source. How the source made its calls: active means growth percent below 10; inactive means the rest.

These compounds were tested on HCC-2998 colon (assay: NCI-60 one-dose screen, 48 h (100 = growth as untreated, 0 = no growth, -100 = all killed)). Details: 10 µM.

Q: How did the growth turn out when `Oc1cccc(-c2nc3sccn3c2-c2ccncn2)c1` was run?
A: Its growth is 111% (inactive).

Q: Which growth does the source give for `CCOC(=O)c1cc(C(=O)c2cc(OC)c(OC)c(OC)c2)n2ccc(-c3cc[n+](CC(=O)c4cc(OC)c(OC)c(OC)c4)cc3)cc12` here?
A: The growth was 109% (inactive).

Q: How did the growth turn out when `C[C@H]1[C@H](OC(=O)CCC(=O)O)O[C@@H]2O[C@]3(C)CC[C@H]4[C@H](C)CC[C@@H]1[C@@]24OO3` was run?
A: Its growth is 48.1% (inactive).

Q: Which growth does the source give for `COc1ccc(C(=O)N/N=C/c2cc(C(F)(F)F)ccc2Cl)cc1` here?
A: The growth was 95.7% (inactive).

Q: For `COc1ccc(-c2cc(-c3ccc(Cl)cc3)nc(SCCCC(=O)NO)n2)cc1OC`, which growth is on record?
A: The growth was -50.7% (active).

Q: `CCC(=O)OC1CCC2C3CCC(=O)OC3C(C)(CCC(=O)O)CC12C` (stereo not given) was tested. Which growth did it give?
A: The growth was 5.22% (active).

Q: Which growth does the source give for `OCC1OC(n2ccc3c(NO)ncnc32)C(O)C1O` (stereo not given) here?
A: The growth was -38.7% (active).

Q: For `CC(C)(C)c1ccc(S(=O)(=O)N[C@H]2CC[C@H]3[C@@H]4CCc5cc(O)c([N+](=O)[O-])cc5[C@H]4CC[C@]23C)cc1`, which growth is on record?
A: The growth was 92.5% (inactive).

Q: `COc1cc(-c2nn(-c3cccc(NC(=O)CCNc4ccc(N5CCOCC5)cc4)c3)cc2-c2ccncc2)ccc1Cl` was tested. Which growth did it give?
A: The growth was 43.3% (inactive).

Q: For `COc1cc(-c2nn(-c3cccc(NC(=O)CN4CCOCC4)c3)cc2-c2cccnc2)ccc1Cl`, which growth is on record?
A: The growth was 112% (inactive).

Q: Which growth does the source give for `O=C(CCCSc1nc(-c2ccccc2)cc(-c2ccc(Cl)cc2)n1)NO` here?
A: Its growth is 12.7% (inactive).

Q: Which growth does the source give for `CC(C)N(CCOc1cccc(-c2nc3sccn3c2-c2ccnc(S(C)(=O)=O)n2)c1)C(C)C` here?
A: Its growth is 95.9% (inactive).

Q: `O=C(CCC(C(=O)c1ccccc1)c1ccccc1)c1ccccc1` (stereo not given) was tested. Which growth did it give?
A: The growth was 76.6% (inactive).

Q: For `COc1ccc(-c2csc(NC(=O)c3ccc(Cc4n[nH]c(=O)c5cccnc45)cc3)n2)cc1`, which growth is on record?
A: The growth was 90.1% (inactive).

Q: Which growth does the source give for `COc1cc(-c2nn(-c3cccc(NC(=O)CCN4CCN(Cc5ccccc5)CC4)c3)cc2-c2ccncc2)ccc1Cl` here?
A: Its growth is -12.8% (active).

Q: How did the growth turn out when `COc1cc2cc(Oc3ccc(NC(=O)c4cc(C(F)(F)F)cc(C(F)(F)F)c4)cc3)c(C)nc2cc1OC` was run?
A: The growth was 73.9% (inactive).

Q: For `C[C@]12CCC3c4ccc(O)cc4C[C@@H](CCCCCCCCCS(=O)CCCC(F)(F)C(F)(F)F)C3C1CC[C@@H]2O` (stereo not given in full), which growth is on record?
A: The growth was 87% (inactive).

Q: With `Cc1cc(Cl)ccc1Nc1nc(C(F)(F)F)ccc1C(=O)N/N=C/c1cccc(O)c1` as the compound, how does the growth read?
A: Its growth is 31.9% (inactive).

Q: For `COc1cc(C(=O)/C=C/c2c[nH]c3ccccc23)cc(OC)c1OC`, which growth is on record?
A: Its growth is 19.6% (inactive).

Q: With `CCOC(=O)CC(S(=O)(=O)c1ccccc1)S(=O)(=O)c1ccccc1` as the compound, how does the growth read?
A: The growth was 109% (inactive).

Q: How did the growth turn out when `CCNCC(=O)Nc1ccc(C(=O)OCC)cc1` was run?
A: Its growth is 98.7% (inactive).

Q: How did the growth turn out when `CCCc1cn(CC(=O)Nc2nc3ccccc3s2)nn1` was run?
A: Its growth is 116% (inactive).

Q: For `COc1cc2cc(Oc3ccc(NC(=O)Nc4ccc(Cl)c(C(F)(F)F)c4)cc3)c(C)nc2cc1OC`, which growth is on record?
A: The growth was -13.1% (active).

Q: With `COc1cc(/C=C2\CCCC3=C2NC(N)=NC3c2cc(OC)c(OC)c(OC)c2)cc(OC)c1OC` (stereo not given) as the compound, how does the growth read?
A: Its growth is -35.2% (active).

Q: With `COc1ccc(-c2cc(-c3ccc(Cl)cc3)nc(SCCCCCCC(=O)NO)n2)cc1OC` as the compound, how does the growth read?
A: Its growth is 80.3% (inactive).

Q: `COc1cc2ncnc(NC3CCC(O)CC3)c2cc1OC` (stereo not given) was tested. Which growth did it give?
A: Its growth is 106% (inactive).

Q: How did the growth turn out when `COc1cc(C)ccc1Oc1nc(Nc2ccc(N3CCOCC3)cc2)ncc1NC(=O)Nc1cc(C(F)(F)F)cc(C(F)(F)F)c1` was run?
A: Its growth is 101% (inactive).

Q: For `CCC(C)[C@H](NC(C)=O)C(=O)N[C@@H](CCCNC(=N)N)C(=O)N[C@@H](CCCCN)C(=O)N[C@@H](CC1CCC(O)CC1)C(=O)NC(C(=O)N[C@@H](CCSC)C(=O)N[C@@H](CCCNC(=N)N)C(=O)N[C@@]1(C)CCC/C=C\CCC[C@@](C)(C(=O)NC(C(=O)N[C@@H](CCC(=O)O)C(=O)N[C@@H](CC(C)C)C(=O)N[C@H](C(=O)N[C@@H](CCC(=O)O)C(N)=O)C(C)C)[C@@H](C)O)NC(=O)[C@H](CCC(N)=O)NC(=O)[C@H](CC(C)C)NC(=O)[C@H](CC(C)C)NC1=O)[C@@H](C)O` (stereo not given in full), which growth is on record?
A: The growth was 103% (inactive).

Q: For `CN1C(=O)C2(Nc3cc(Cl)ccc3S2)c2cc(Cl)ccc21` (stereo not given), which growth is on record?
A: Its growth is 93.5% (inactive).

Q: With `CC(=O)Nc1ccc2c(c1)C(=O)c1cccc(C(=O)O)c1-2` as the compound, how does the growth read?
A: Its growth is 102% (inactive).

Q: Which growth does the source give for `O=C(CNc1nnc(-c2cccnc2SCc2ccccc2)s1)Nc1nc(Cl)cc(Cl)n1` here?
A: Its growth is 122% (inactive).

Q: Which growth does the source give for `CCOC(=O)c1cc(C(=O)c2cc(OC)c(OC)c(OC)c2)n2nc(C)ccc12` here?
A: Its growth is 25.9% (inactive).

Q: With `COc1cc(/C=C/c2cc(/C=C/c3ccc(O)c(OC)c3)[nH]c(=O)n2)ccc1O` as the compound, how does the growth read?
A: Its growth is 71% (inactive).

Q: `O=C1CSC(=S)N1/N=C/c1ccc(Cl)s1` was tested. Which growth did it give?
A: Its growth is 99.8% (inactive).

Q: With `COc1ccc(-c2onc(N)c2-c2cc(OC)c3c(c2)OCO3)cc1` as the compound, how does the growth read?
A: Its growth is 52.1% (inactive).

Q: For `COc1cc(/C=C/c2cc(/C=C/c3ccc(O)c(OC)c3)n(C(=O)Nc3ccc(C)cc3)n2)ccc1O`, which growth is on record?
A: The growth was 2.19% (active).

Q: `COc1cc(NC(=O)Nc2cnc(Nc3ccc(N4CCOCC4)cc3)nc2Oc2cccc(OC)c2)cc(OC)c1` was tested. Which growth did it give?
A: The growth was 45.4% (inactive).

Q: How did the growth turn out when `CC(=O)N[C@H](C(=O)N[C@@H](CCCNC(=N)N)C(=O)N[C@@H](CCCCN)C(=O)N[C@@H](CCCNC(=N)N)C(=O)NC(C(=O)N[C@@H](CC(C)C)C(=O)N[C@@H](CCCNC(=N)N)C(=O)N[C@@]1(C)CCC/C=C\CCC[C@@](C)(C(=O)N[C@@H](CCCNC(=N)N)C(=O)N[C@@H](CCC(=O)O)C(=O)N[C@@H](CC(C)C)C(=O)N[C@H](C(=O)N[C@@H](CCC(=O)O)C(N)=O)C(C)C)NC(=O)[C@H](CCC(N)=O)NC(=O)[C@H](CC(C)C)NC(=O)[C@H](CC(C)C)NC1=O)[C@@H](C)O)C(C)C` (stereo not given in full) was run?
A: Its growth is 51.3% (inactive).

Q: How did the growth turn out when `Oc1ccc(/C=N/N=C2c3ccccc3-c3ccccc32)c(O)c1` was run?
A: The growth was 80.9% (inactive).

Q: How did the growth turn out when `C[C@@H](C[C@H](CCO)c1ccccc1)c1ccc2ccccc2c1` was run?
A: Its growth is -82.9% (active).
